This note sets out measurements from PubChem BioAssay (Tox21).

Each structure is given as a SMILES string. Several values for one entry are separate records, joined by “and”; a condition that tells them apart may be missing. Equal values may be shown once. Records with an inconclusive call do not appear. A call without a number means that no potency is given here. Unmarked numbers belong to inactive results. Activity calls are given as the source filed them. Unless noted, calls follow the shape of the full dose curve.

Beta-2 adrenergic receptor (Homo sapiens), sequence (P07550 whole entry, looked up): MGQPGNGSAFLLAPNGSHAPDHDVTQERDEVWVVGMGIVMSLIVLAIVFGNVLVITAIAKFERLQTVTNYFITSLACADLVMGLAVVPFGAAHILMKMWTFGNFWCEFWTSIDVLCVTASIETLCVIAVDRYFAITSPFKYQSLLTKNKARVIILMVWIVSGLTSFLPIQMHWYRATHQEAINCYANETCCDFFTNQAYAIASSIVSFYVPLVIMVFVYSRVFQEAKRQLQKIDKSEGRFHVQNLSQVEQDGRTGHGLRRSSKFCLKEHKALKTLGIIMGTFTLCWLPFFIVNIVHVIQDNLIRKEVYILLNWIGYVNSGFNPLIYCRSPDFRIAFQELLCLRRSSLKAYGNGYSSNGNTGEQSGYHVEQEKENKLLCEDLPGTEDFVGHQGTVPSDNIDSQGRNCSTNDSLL

Tested on in the first experiment: not listed separately
Put plainly: cAMP Responsive Elements (CRE) small molecule agonists, cell-based qHTS assay (AID 1963590). The note with it: CRE-bla HEK293T, beta-lactamase FRET ratio, 3 h; series mostly up to 92.4 µM. An outline of the steps:
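Quantitative HTS for CRE agonists: HEK 293T CRE-bla cells, overnight plating, 3 h compound incubation at 37 C/5% CO2, then 2 h room-temperature LiveBLAzer B/G FRET substrate loading.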
A general note: qHTS replaces the single test concentration by a dilution series.
In the case of `CCCCCCOc1ccccc1C(N)=O`, the Potency result is “inactive”.
On the same count and under the same terms, the value for `CCOC(=O)c1ccccc1OC` was “inactive”; that for `CC1(O)CSC(C)(O)CS1` (stereo not drawn) was “inactive”.
On the same count and under the same terms, for `CC(=O)NCCCS(=O)(=O)O` the value was “inactive”; for `Nc1cccnc1N`, “inactive”; for `O=C(O)[C@@H]1CSCN1`, “inactive”.
Still for that read-out and setting: for `O=[N+]([O-])c1ccc(O)cc1` the value was “inactive”; for `Cc1ccc(N/N=c2\c(=O)cc/c(=N\Nc3ccc(S(=O)(=O)O)cc3)c2=O)c(C)c1`, “inactive”.
Turning to `CC(C)(C)c1ccc(C(=O)O)cc1`, the Potency result was “inactive”.
The same measure, in the same setting: the value for `CC(C)c1ccc2ncccc2c1` was “inactive”; that for `C[C@@H](c1ncncc1F)C(O)(Cn1cncn1)c1ccc(F)cc1F` (stereo partly drawn) was “inactive”; that for `O=C(O)Cn1cnnn1` was “inactive”.
Same read-out and setting: for `NC(N)=N/N=C/c1c(Cl)cccc1Cl` the value was “inactive”.
Same read-out and setting: the value for `O=C(CC(=O)C(F)(F)F)c1ccccc1` was “inactive”.
In the case of `NCCc1cnc[nH]1`, the Potency result was “inactive”.
Same read-out and setting: the value for `CO[C@@]12[C@H](COC(N)=O)C3=C(C(=O)C(C)=C(N)C3=O)N1C[C@@H]1N[C@@H]12` was “inactive”; that for `O=C(/C=C/c1ccccc1)NCCO` was “inactive”.
The same measure, in the same setting: for `CC(C)C=O` the value was “inactive”.

Tested on in a further experiment: not listed separately
Put plainly: cAMP Responsive Elements (CRE) small molecule antagonists, cell-based qHTS assay (AID 1963591; active = well fitted inhibition curve with a large enough effect in the signal ratio in the repeat runs, not every such curve was filed as active; the % refers to the signal ratio; also: potency is read from the fitted curve at half-maximal effect). The note with it: CRE-bla HEK293T, beta-lactamase FRET ratio; series mostly up to 92.4 µM. In short, it runs like this:
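Fluorescence intensity from cleaved LiveBLAzer B/G substrate (2 h, room temperature) quantified CRE-bla activity in HEK 293T cells exposed 3 h to compound with 0.25 uM final NKH477.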
On to `CCCCCCOc1ccccc1C(N)=O`, for which the Potency result was “inactive”.
The same measure, in the same setting: for `CCOC(=O)c1ccccc1OC` the value was “inactive”; for `CC1(O)CSC(C)(O)CS1` (stereo not drawn), “inactive”.
Still for that read-out and setting: for `CC(=O)NCCCS(=O)(=O)O` the value was “inactive”; for `Nc1cccnc1N`, “inactive”; for `O=[N+]([O-])c1ccc(O)cc1`, “inactive”.
The same measure, in the same setting: the value for `Cc1ccc(N/N=c2\c(=O)cc/c(=N\Nc3ccc(S(=O)(=O)O)cc3)c2=O)c(C)c1` was “inactive”.
In the case of `CC(C)(C)c1ccc(C(=O)O)cc1`, the Potency entry was “inactive”.
Still for that read-out and setting: the value for `NC(N)=NN=C(/C=C/c1ccc([N+](=O)[O-])o1)/C=C/c1ccc([N+](=O)[O-])o1` was 29.8 µM (active).
Same read-out and setting: the value for `C[C@@H](c1ncncc1F)C(O)(Cn1cncn1)c1ccc(F)cc1F` (stereo partly drawn) was “inactive”.
Regarding `O=C(O)Cn1cnnn1`, the Potency result was “inactive”.
Consider `NC(N)=N/N=C/c1c(Cl)cccc1Cl`, for which the Potency result was “inactive”.
For `O=C(CC(=O)C(F)(F)F)c1ccccc1`, the Potency entry is “inactive”.
In the case of `CN1C[C@H]2c3ccccc3Oc3ccc(Cl)cc3[C@@H]2C1`, the Potency entry was “inactive”.
On the same count and under the same terms, for `CN1CCCN(C(c2ccccc2)c2ccc(Cl)cc2)CC1` (stereo not drawn) the value was “inactive”; for `NCCc1cnc[nH]1`, “inactive”.
Turning to `CO[C@@]12[C@H](COC(N)=O)C3=C(C(=O)C(C)=C(N)C3=O)N1C[C@@H]1N[C@@H]12`, the Potency entry is “inactive”.
On the same count and under the same terms, the value for `O=C(/C=C/c1ccccc1)NCCO` was “inactive”; that for `CC(C)C=O` was “inactive”.

Another experiment addresses Beta-2 adrenergic receptor (Homo sapiens) (UniProt P07550). As to the kind of experiment: Adrenergic beta2 receptor (ADRB2) small molecule antagonists, cell-based qHTS assay (AID 1963592). Also: nearly all actives have a fitted effect of over 50% in size. Also: potency is read from the fitted curve at half-maximal effect. To be noted: CHO-ADRB2 cells, isoproterenol-stimulated cAMP HTRF ratio, 0.5 h; series mostly up to 92.4 µM. An outline of the steps: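 Assay format: CHO-ADRB2 cells, 18-20hr seeding at 37C/5% CO2, then compound plus 1nM isoproterenol agonist mix for 0.5hr RT. Homogeneous time-resolved fluorescence cAMP detection after 1hr, expressed as 665/615 nm ratio.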
Regarding `CCCCCCOC(=O)c1ccc(O)cc1`, the Potency result was “inactive”.
With `CCN(CC)CCCC(C)Nc1ccnc2cc(Cl)ccc12` (stereo not drawn), the activity change, negative = inhibition is 0.663% [at 8.39 µM] and -0.0752% [at 19 µM].
As to `CCCCCCC(C)OC(=O)COc1nc(F)c(Cl)c(N)c1Cl` (stereo not drawn), the Potency result is “inactive”.
Still for that read-out and setting: for `CCCCCCOc1ccccc1C(N)=O` the value was “inactive”.
Still for that read-out and setting: for `CCC(CN)=C(c1ccccc1)c1ccccc1` the value was “inactive”; for `CCOC(=O)c1ccccc1OC`, “inactive”; for `CC1(O)CSC(C)(O)CS1` (stereo not drawn), “inactive”.
Same read-out and setting: for `CC(=O)NCCCS(=O)(=O)O` the value was “inactive”.
In the case of `O=[N+]([O-])c1ccc(O)cc1`, the Potency entry was “inactive”.
With `CC(C)(C)c1ccc(C(=O)O)cc1`, the Potency result was “inactive”.
`CCOC(=O)COc1ccc2c(C)c(CCN(CC)CC)c(=O)oc2c1Cl`: the Potency entry was “inactive”.
The same measure, in the same setting: for `O=[N+]([O-])c1ccc(O/N=C/c2cc(Br)c(O)c(Br)c2)c([N+](=O)[O-])c1` the value was “inactive”; for `NC(N)=NN=C(/C=C/c1ccc([N+](=O)[O-])o1)/C=C/c1ccc([N+](=O)[O-])o1`, “inactive”.
The same measure, in the same setting: the value for `CC(C)c1ccc2ncccc2c1` was “inactive”; that for `CCc1ccc(O)c(C(C)(C)C)c1` was “inactive”.
The same measure, in the same setting: for `CC[C@@]1(O)C(=O)OCc2c1cc1n(c2=O)Cc2cc3c(CN(C)C)c(O)ccc3nc2-1` the value was “inactive”; for `C[C@@H](c1ncncc1F)C(O)(Cn1cncn1)c1ccc(F)cc1F` (stereo partly drawn), “inactive”; for `O=C(O)Cn1cnnn1`, “inactive”.
In the case of `NC(N)=N/N=C/c1c(Cl)cccc1Cl`, the Potency result was “inactive”.
Still for that read-out and setting: for `O=C(CC(=O)C(F)(F)F)c1ccccc1` the value was “inactive”; for `NCCc1cnc[nH]1`, “inactive”.
Still for that read-out and setting: for `CCOC(=O)[C@H](CCc1ccccc1)N[C@H]1CCc2ccccc2N(CC(=O)O)C1=O` the value was 23.7 µM (active); for `CCN(CC)CCOC(=O)C1(C2CCCCC2)CCCCC1`, “inactive”.
Same read-out and setting: the value for `OC(CCN1CCCCC1)(c1ccccc1)C1CC2C=CC1C2` (stereo not drawn) was “inactive”; that for `O=C(/C=C/c1ccccc1)NCCO` was “inactive”.
With `CC(C)C=O`, the Potency entry was “inactive”.

A further experiment has the same target. Put plainly: Adrenergic beta2 receptor (ADRB2) small molecule agonists, cell-based qHTS assay (AID 1963593). Also: potency is read from the fitted curve at half-maximal effect.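 As to activation: CHO cells stably overexpressing human ADRB2.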 To be noted: CHO-ADRB2 cells, cAMP HTRF, 30 min; series mostly up to 92.4 µM. In short, it runs like this: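 CHO cells stably over-expressing ADRB2 were plated overnight at 37C, then dosed with compounds plus a stimulation mix containing 100uM IBMX and 25uM Ro-20-1724 for 0.5hr at room temperature. cAMP was measured by HTRF competition, 1hr.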
With `CCCCCCOC(=O)c1ccc(O)cc1`, the Potency result is “inactive”.
Regarding `CCN(CC)CCCC(C)Nc1ccnc2cc(Cl)ccc12` (stereo not drawn), the activation was 0.827% [at 19 µM].
For `O=C(O)[C@@H]1CSCN1`, the Potency entry was “inactive”.
`O=[N+]([O-])c1ccc(O)cc1`: the Potency result was “inactive”.
Same read-out and setting: the value for `Cc1ccc(N/N=c2\c(=O)cc/c(=N\Nc3ccc(S(=O)(=O)O)cc3)c2=O)c(C)c1` was “inactive”.
On to `CC(C)(C)c1ccc(C(=O)O)cc1`, for which the Potency result was “inactive”.
The same measure, in the same setting: the value for `CCOC(=O)COc1ccc2c(c1)CC(NCC(O)c1cccc(Cl)c1)CC2` (stereo not drawn) was “inactive”.
On the same count and under the same terms, for `CC[C@@]1(O)C(=O)OCc2c1cc1n(c2=O)Cc2cc3c(CN(C)C)c(O)ccc3nc2-1` the value was “inactive”; for `C[C@@H](c1ncncc1F)C(O)(Cn1cncn1)c1ccc(F)cc1F` (stereo partly drawn), “inactive”; for `NC(N)=N/N=C/c1c(Cl)cccc1Cl`, “inactive”.
On the same count and under the same terms, for `O=C(CC(=O)C(F)(F)F)c1ccccc1` the value was 13.9 µM (active); for `Oc1ccc(-c2ccccc2)c(Cl)c1`, “inactive”.
Turning to `OC(CCN1CCCCC1)(c1ccccc1)C1CC2C=CC1C2` (stereo not drawn), the Potency entry was “inactive”.
Same read-out and setting: the value for `O=C(/C=C/c1ccccc1)NCCO` was “inactive”.
With `CC(C)C=O`, the Potency result was “inactive”.
